# Source: PubChem BioAssay AID463173 (ICCB-Longwood Screening Facility, Harvard Medical School, 2010)
# The whole screen tested about 52,000 compounds, of which about 4,300 (8.3%) were called active. The full list was thinned out, with actives kept by preference. Values without a mark were called inactive. No stated cut-off is given here; in the data, active means survival mostly below about 52% (no sharp cut-off); inactive means mostly above about 56%.
# Tested on: DeltatarO mutant
# Assay: growth inhibition of S. aureus wild type versus tarO mutant, primary screen, teichoic acid synthesis inhibitors, RN4220, OD600 (AID 463173)
# Details: OD600, 18 h, stronger effect = lower value, screened at 18.75 µg/mL (by protocol)
row,SMILES,survival
1,O=C1CC(c2nc3ccccc3n2CCC2CCCCC2)CN1c1ccccc1Cl (configuration not stated),21% (active)
2,Cc1ccc(OCCCn2c(CCNC(=O)C3CCCCC3)nc3ccccc32)c(C)c1,64%
3,CCOC(=O)c1cc(NC(=O)c2ccc(C)cc2)c(=O)n2c1oc1ccc(Cl)cc12,55%
4,Cc1cccc(C(=O)Nc2sc3c(c2C(=O)NC(C)C)CCCC3)c1,46% (active)
5,COc1ccc(CNC(=O)CSCc2nc(-c3ccccc3F)oc2C)cc1,67%
6,O=[N+]([O-])c1ccc(C(c2sc3nc(-c4ccco4)nn3c2O)N2CCN(Cc3ccccc3)CC2)cc1 (configuration not stated),79%
7,Cc1ccc2oc(C(=O)N(Cc3cccc(F)c3)C3CCS(=O)(=O)C3)c(C)c2c1 (configuration not stated),76%
8,CCOc1ccccc1NC(=O)CN1C=NS(=O)(=O)c2ccccc21,72%
9,COc1cccc(CC(=O)Nc2ccc(-c3nc4ccccc4s3)cc2)c1,0% (active)
10,COc1ccccc1NC(=O)c1cnn(-c2ccccc2)c1-n1cccc1,93%
11,CCC1CCCCN1C(=O)Cn1c(=O)n(CCCCCC(=O)NCc2ccccc2)c(=O)c2sccc21 (configuration not stated),69%
12,Cc1ccc(S(=O)(=O)NCC(c2ccc(N(C)C)cc2)N2CCOCC2)cc1 (configuration not stated),57%
13,Cc1c(NC(=O)c2nc3ccccc3nc2N2CCCCC2)cccc1[N+](=O)[O-],100%
14,CCCn1c(NCc2ccccc2C)nc2ccccc21,108%
15,Cc1ccc(S(=O)(=O)N(CCc2ccccc2)CC(=O)Nc2ccc(Br)cc2)cc1,75%
16,CCOC(=O)N1CCC(NC(=O)c2c(C)nn(-c3cccc(C)c3)c2-n2cccc2)CC1,89%
17,Cc1cccc(NC(=O)Cn2nc(-c3ccc(Cl)cc3)c3ccccc3c2=O)c1,142%
18,CC1CCN(C(=O)CSc2nc3c([nH]c4ccccc43)c(=O)n2-c2ccccc2)CC1,75%
19,CC(C)NC(=O)CCn1c(SCc2c(F)cccc2Cl)nc2c(sc3ccccc32)c1=O,67%
20,COc1ccccc1C(=O)OCc1cc(=O)n2nc(C3CCCCC3)sc2n1,97%
21,CCCCC1CCC(C(=O)N2CC(=O)Nc3ccc(C)cc3C2c2ccc(F)cc2)CC1 (configuration not stated),126%
22,Cc1cc(=O)n(CC(=O)N2CCCc3ccccc32)c2c1c(C)nn2-c1cccc(F)c1,85%
23,CC(C)Oc1ccc(CNS(=O)(=O)c2ccc3c(c2)C(C)(C)C(=O)N3C)cc1,84%

row,SMILES,survival
1,Cc1ccc(-n2ncc(C(=O)NCCCN3CCN(C)CC3)c2C2CCN(C(=O)OC(C)(C)C)CC2)c(C)c1,105%
2,Cc1ccccc1CNC(=O)Nc1ccc2c(c1)N(C)C(=O)c1ccccc1S2,63% (active)
3,Cc1ccccc1-c1noc(CCC(=O)Nc2cccc(C)c2C)n1,88%
4,Cc1ccc(S(=O)(=O)N2CCc3cc(C(=O)Nc4ccc(C)c(C)c4)ccc32)cc1,60%
5,COc1ccc(NC(=O)CS(=O)CC(=O)NC2CCCc3ccccc32)cc1 (configuration not stated),60%
6,C=Cn1cccc1C(=O)O,83%
7,O=C(O)CCn1nnc(-c2cccs2)n1,103%
8,Cc1ccc(C(=O)CSc2nnnn2C2CCCC2)cc1C,67%
9,Cc1ccc(CNC(=O)CCC(=O)N2Cc3ccccc3Oc3ncccc32)cc1,71%
10,CCOC(=O)CN1CCOCCN(CC(=O)OCC)CCOCC1,64%
11,Cc1cccc(NC(c2nnc(-c3ccccc3)o2)c2ccc(F)cc2Cl)c1C (configuration not stated),61%
12,CCn1c2ccccc2c2cc(CN3CCN(Cc4cc(OC)c(O)c(OC)c4)CC3)ccc21,43% (active)
13,CC1CCC(N2CC(=O)N(C3CCCCC3)C(c3ccc(F)cc3)C2=O)CC1 (configuration not stated),82%
14,O=C(CSc1nnc(-c2ccccc2)o1)c1cccc([N+](=O)[O-])c1,135%
15,COc1cccc(Cn2c(SCC(=O)N3CCN(c4ccc(F)cc4)CC3)nc3ccccc32)c1,66%
16,COc1ccc(CNC(=O)C(=O)NCC(c2ccco2)S(=O)(=O)c2ccc(C)cc2)cc1 (configuration not stated),124%
17,CCC1CN(S(=O)(=O)c2cc(-c3cc(C)no3)ccc2OC)c2cc(C)ccc2O1 (configuration not stated),109%
18,COc1ccccc1Nc1ncnc2c1nc1n2CCCCC1,128%
19,Cc1ccc(C(=O)O)cc1NC(=O)c1nsc2ccccc12,103%
20,Cc1cccc(NC(=O)c2c(NC(=O)c3ccccc3)sc3c2CCCC3)c1,61%
21,O=C(c1cc(-c2cccc(Cl)c2)on1)N1CCN(c2ccccc2)CC1,23% (active)
22,CCS(=O)(=O)N1CCc2cc(C(=O)NCc3ccccc3OC)ccc21,40% (active)
23,Cc1ccc(CNC(=O)CCS(=O)(=O)c2cc3c4c(c2)CCN4C(=O)CC3)cc1,67%

row,SMILES,survival
1,CCCCNC(=O)CN1CCN(c2ncc(NC(=O)c3ccc(Cl)cc3)cc2C(=O)O)CC1,94%
2,COCCN(Cc1ccco1)C(=O)c1cc2c(=O)[nH]c3ccc(C)cc3c2s1,53%
3,COc1ccc(-c2cc(C(F)(F)F)nc(SCC(=O)NCc3ccc(Cl)cc3)n2)cc1,62%
4,Cc1ccc2c(CC(=O)Nc3cccc(C(F)(F)F)c3)coc2c1,1% (active)
5,Cc1oc(-c2ccccc2F)nc1CSCC(=O)NCCc1ccccc1,94%
6,CC(=O)N1c2ccc(S(=O)(=O)NCC3CCC(C(=O)Nc4ccccc4C)CC3)cc2CC1C (configuration not stated),104%
7,CCc1nc(-c2cc(S(=O)(=O)N3CCN(c4ccccc4OC)CC3)ccc2OC)no1,42% (active)
8,CNC(=O)c1c(NC(=O)c2ccc(S(=O)(=O)N3CCC(C)CC3)cc2)sc2c1CCC2,131%
9,CCC1=Nc2cc(C(=O)NCc3ccc(C)cc3)ccc2Sc2ccc(C)cc21,78%
10,COc1ccc(CCNC(=S)N(Cc2ccco2)Cc2cc3cc(OC)c(OC)cc3[nH]c2=O)cc1OC,73%
11,COc1ccc(-c2noc(CN(C(C)C)S(=O)(=O)c3ccc(Br)cc3)n2)cc1,44% (active)
12,CCc1ccc(C2N=C(N)Nc3nc4ccccc4n32)cc1 (configuration not stated),137%
13,CC(Oc1ccc(Br)cc1)C(=O)N(Cc1nc(-c2ccccc2)no1)C(C)C (configuration not stated),97%
14,COCC(=O)Nc1nc(-c2ccccc2)cs1,112%
15,O=C(NCc1ccco1)C(c1ccco1)N(C(=O)Cn1nnc2ccccc21)c1ccccc1 (configuration not stated),65%
16,CCOc1ccccc1C(=O)N1CCC(c2nc3ccccc3o2)CC1,80%
17,COc1ccc(-c2csc(N(CC(C)C)C(=O)c3cccs3)n2)cc1,76%
18,COc1ccc(CNC(=O)C(=O)NCC(c2ccco2)S(=O)(=O)c2cccs2)cc1 (configuration not stated),60%
19,COc1ccc(OC)c(S(=O)(=O)N2CCC(n3c(C)nc4cccnc43)CC2)c1,73%
20,NC(=O)c1ccccc1NC(=O)CN1c2ccccc2S(=O)(=O)c2ccccc21,92%
21,Cc1ccc(-n2ccn(CC(=O)c3ccc(F)cc3)c(=O)c2=O)cc1C,69%
22,Cn1c(=O)cc(SCC(=O)NCCc2ccc(Cl)cc2)c2cc(Cl)ccc21,75%
23,CCn1c2c(c(=O)n3ncc(C(=O)N4CCN(c5ccc(C(C)=O)cc5)CC4)c13)CN(Cc1ccc(OC)cc1)CC2,126%

row,SMILES,survival
1,COc1ccc(Cn2ccc3nc(C)c(C(=O)Nc4ccc(OC)cc4OC)cc3c2=O)cc1,8% (active)
2,Cc1nn(CC(=O)NCc2ccco2)c(=O)c2nn(-c3ccccc3)c(C)c12,92%
3,O=C(O)/C=C/C(=O)Nc1nnc(-c2ccccc2F)s1,97%
4,Cc1[nH]c2ccccc2c1C(c1ccccc1)c1ccc(Cl)s1 (configuration not stated),0% (active)
5,Cc1ccc(-c2cc3c(n2-c2ccc(C)cc2)CC(C)(C)CC3=O)cc1,74%
6,CCOc1ccc(CCNC(=O)CCn2c(=O)c3cccn3c3cccnc32)cc1,89%
7,Cc1ccc2nc(Cl)c3cc(C(=O)N4CCCC(C)C4)sc3c2c1 (configuration not stated),-7% (active)
8,COc1ccc(CCNC(=O)CN2C(=O)COc3ccc(C)cc32)cc1OC,45% (active)
9,Cc1ccc(OCCCCn2cnc3ccccc32)cc1,11% (active)
10,Cc1ccc(Cl)cc1NC(=O)Cn1c(=O)n(CCC(=O)N2CCc3ccccc3C2)c(=O)c2ccccc21,102%
11,COC(=O)c1ccc(Cn2c(SCc3ccccc3)nc3ccncc32)cc1,45% (active)
12,Cc1cc(C)nc(Sc2ccccc2)n1,76%
13,COc1ccc(CCNc2nc(-c3ccc(OC)c(OC)c3)cc(C(F)(F)F)n2)cc1OC,4% (active)
14,CCC(=O)N1CCc2cc(S(=O)(=O)NC(Cc3ccccc3)C(=O)Nc3ccc(C)cc3)ccc21 (configuration not stated),64%
15,CCCn1c(=O)n(-c2cc(Cl)c(OC)cc2OC)c(=O)c2c3c(sc21)CN(C(C)=O)CC3,62%
16,COc1cccc(-c2cn3c(n2)sc2cc(C(=O)NCc4ccccc4F)ccc23)c1,60%
17,COc1cccc(-c2ccc3c(N)c(C(=O)Nc4cc(C(F)(F)F)ccc4OC)sc3n2)c1,89%
18,O=C(Cn1ncc2c3ccccc3n(Cc3cccc(Cl)c3)c2c1=O)Nc1ccc(F)cc1F,103%
19,O=C(Nc1onc2c1CCCC2)c1ccccc1,105%
20,COc1cc(C2c3c(-c4ccc(C)cc4)n[nH]c3C(=O)N2c2ccc(F)cc2)ccc1O (configuration not stated),95%
21,Cc1cccc(-n2cnc3cc(C(=O)NC4CCCCCC4)ccc32)c1,106%
22,Cc1cccc(N2CCN(C(=O)Cn3ncc4c3-c3cc(C)ccc3OC4)CC2C)c1 (configuration not stated),47% (active)
23,Cc1ccc(C)c(N2CCN(C(=O)c3cc4c(=O)n(Cc5ccccc5)ccc4nc3C)CC2)c1,78%
